Results on 45 molecules are retold here after PubChem BioAssay AID720709 (National Center for Advancing Translational Sciences (NCATS), 2013).

In all, about 360,000 compounds went through this assay and about 520 (0.14%) were called active. Roughly 3% stayed inconclusive and do not appear here. The call rests on the fitted dose curve; in most records, active means well fitted inhibition curve with a large enough effect; inconclusive means small, poorly fitted or top-dose-only effect; inactive means no such curve, though single readings can be large or run the other way. The full list was thinned out, with actives kept by preference.
Potency means the concentration at half of the fitted maximal effect.

The target in this assay is Rap guanine nucleotide exchange factor 3 (Homo sapiens) (UniProt O95398). Description: qHTS for Antagonist of cAMP-regulated guanine nucleotide exchange factor 3 (EPAC1): primary screen. Further: nearly all actives have a fitted effect of over 50% in size. Conditions: EPAC1 GEF assay, Rap1b-BODIPY-GDP exchange fluorescence; series mostly up to 115 µM; activity change, negative = inhibition: at the top concentration. From the text: In multi-cellular eukaryotic organisms, the effects of cAMP are transduced by two ubiquitously-expressed intracellular cAMP receptors, the classic protein kinase A/cAMP-dependent protein kinase (PKA/cAPK) and the more recently discovered exchange protein directly activated by cAMP/cAMP-regulated guanine nucleotide exchange factor (EPAC/cAMP-GEF). Both PKA and EPAC are ubiquitously expressed in all tissues, and an increase in intracellular cAMP levels will lead to the activation of both PKA and EPAC. Therefore, careful dissections of the individual role and relative contribution of EPAC and PKA within the overall cAMP signaling in various model systems are critical for further elucidating the mechanism of cAMP signaling. To date no EPAC-specific antagonists and agonist, as well as isoform-specific agonists have been reported, and developing EPAC-specific pharmacological probes to determine the physiological functions that EPAC play in the overall cAMP-mediated signaling remains a major challenge within the research field. Furthermore, identified regulators of EPAC may lead to new mechanism-based therapeutic strategies specifically targeting the EPAC / cAMP-signaling components as EPAC has been implicated to play important roles in major human pathological conditions such as diabetes, heart disease, and cancer. This qHTS will be used to screen the Molecular Libraries Small Molecule Repository (MLSMR) as a concentration-titration series using the NCGC unique quantitative screening (qHTS) platform to find inhibitors for EPAC1. In addition, this assay will also be used as a counterscreen for the EPAC2 qHTS. This fluorescent based assay is developed and validated for EPAC1 that measures exchange using EPAC effector Rap1 complex with BODIPY-GDP, a GDP analog with a tethered fluorophores. Inhibitors are identified by monitoring the change in fluorescence signal as the exchanged free BODIPY-GDP has a reduced fluorescence compared to Rap1-bound BODIPY-GDP. Decrease in signal (inhibition) is the desired outcome for the EPAC1 antagonist while no activity in this assay is desired for the EPAC2 antagonist counterscreen. de Rooij, J., Zwartkruis, F. J., Verheijen, M. H., Cool, R. H., Nijman, S. M., Wittinghofer, A., and Bos, J.L. (1998) Nature 396, 474-477 [2] Kawasaki, H., Springett, G. M., Mochizuki, N., Toki, S., Nakaya, M., Matsuda, M., Housman, D. E., and Graybiel, A. M. (1998) Science 282, 2275-2279 NIH Chemical Genomics Center [NCGC] NIH Molecular Libraries Probe Centers Network [MLPCN] MLPCN Grant: NS066510 Assay Submitter (PI): Xiaodong Cheng, The University of Texas, Medical Branch
Sequence of Rap guanine nucleotide exchange factor 3 (Homo sapiens) (O95398 whole entry, looked up): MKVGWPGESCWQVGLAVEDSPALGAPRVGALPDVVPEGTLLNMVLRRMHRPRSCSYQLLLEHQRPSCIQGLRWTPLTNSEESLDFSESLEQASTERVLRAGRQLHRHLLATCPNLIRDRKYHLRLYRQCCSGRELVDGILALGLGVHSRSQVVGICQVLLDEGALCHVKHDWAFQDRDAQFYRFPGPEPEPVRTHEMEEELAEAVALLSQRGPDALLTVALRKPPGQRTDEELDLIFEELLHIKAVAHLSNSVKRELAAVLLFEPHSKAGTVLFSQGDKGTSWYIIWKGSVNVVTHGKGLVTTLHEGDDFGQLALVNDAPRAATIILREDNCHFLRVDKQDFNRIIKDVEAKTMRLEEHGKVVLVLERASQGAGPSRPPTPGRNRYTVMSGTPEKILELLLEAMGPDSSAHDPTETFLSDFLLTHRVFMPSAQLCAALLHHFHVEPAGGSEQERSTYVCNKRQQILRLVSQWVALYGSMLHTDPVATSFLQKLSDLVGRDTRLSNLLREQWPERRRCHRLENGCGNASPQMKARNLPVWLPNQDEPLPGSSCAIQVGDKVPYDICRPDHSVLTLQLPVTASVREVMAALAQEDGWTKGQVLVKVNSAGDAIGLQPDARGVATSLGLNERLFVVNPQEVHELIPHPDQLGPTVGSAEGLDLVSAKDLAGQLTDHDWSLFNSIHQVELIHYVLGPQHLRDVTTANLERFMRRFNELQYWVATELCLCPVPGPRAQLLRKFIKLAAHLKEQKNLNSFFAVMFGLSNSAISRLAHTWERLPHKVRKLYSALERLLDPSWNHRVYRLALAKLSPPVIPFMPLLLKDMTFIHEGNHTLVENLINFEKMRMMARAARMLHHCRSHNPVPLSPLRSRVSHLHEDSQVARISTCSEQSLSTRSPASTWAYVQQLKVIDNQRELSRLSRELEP
Briefly, three uL of reagents (100 nM EPAC1, 250 nM RAP1B-BODIPY-GDP, 50 uM GDP) were dispensed into a 1536-well Greiner black solid-bottom medium binding assay plate. Controls and test compounds (23 nL) were transferred to the plate via a Kalypsys pin tool equipped with a 1536-pin array. The plates were centrifuged at 1,000 rpm for 15 seconds followed by 5 minute incubation at room temperature. The assay plates were read at 5 minute intervals for 30 minutes in the ViewLux plate reader using 480nm excitation and 540nm emission filters. The results were normalized to the […] positive control ATA and DMSO.
As for `CCN(CC)CCN(C)C(c1ccnc2ccccc12)c1nnnn1-c1ccc2c(c1)OCCO2` (stereo not given), the “activity change, negative = inhibition” value is -3.49% (inactive).

On to `C=C1C(=O)OC2C1CCC(C)=CCCC1(C)OC21` (stereo not given), for which the “activity change, negative = inhibition” value is -16.4% (inactive).

Turning to `O=C(O)CC/C(=C\c1cc2c(cc1Br)OCO2)c1nc2ccccc2s1`, the “activity change, negative = inhibition” value is -2.3% (inactive).

As for `COC(=O)c1ccc2c(c1)S(=O)(=O)NC2C` (stereo not given), the “activity change, negative = inhibition” value was 1.42% (inactive).

As to `CCc1nnc(NS(=O)(=O)c2ccc(NC(=S)NC(=O)/C=C/c3cccs3)cc2)s1`, the Potency was 35.5 µM (active).

In the case of `CCc1nnc(NS(=O)(=O)c2ccc(NC(=S)NC(=O)c3cccs3)cc2)s1`, the “activity change, negative = inhibition” value is -18.7% (inactive).

For `CC(C)(C)CC(=O)Nc1nc(C(N)Cc2ccc(C(F)(F)F)cc2)cs1` (stereo not given), the “activity change, negative = inhibition” value is 12.1% (inactive).

Consider `Cc1c(CC(=O)N2CCN(C(=O)C3COc4ccccc4O3)CC2)c(=O)oc2c(O)c(O)ccc12` (stereo not given), for which the Potency is 100 µM (active).

For `COc1ccc([C@H]2CC(=O)C[C@@H](CCn3cc(CC4CCCC4)nn3)O2)cc1`, the “activity change, negative = inhibition” value is 4.12% (inactive).

Turning to `O=C1NC[C@H](CCCCN2C[C@H](Cc3ccc(O)cc3)N(CCc3ccccc3)C(=O)C2=O)N(CCc2ccccc2)C1=O`, the “activity change, negative = inhibition” value was -12.9% (inactive).

Regarding `Cc1cccc(C)c1NC(=O)C(c1ccc(C(F)(F)F)cc1)n1c(=O)c(-c2ccco2)nc2ccccc21` (stereo not given), the “activity change, negative = inhibition” value was -14.7% (inactive).

On to `CCCCNC(=O)C[C@@H]1C[C@@]2(C(=O)OCC)CCC=C2N(Cc2cccc3ccccc23)C1=O`, for which the “activity change, negative = inhibition” value is 5.54% (inactive).

As to `Oc1c(Cl)cc(Cl)c(Cl)c1Cc1c(O)c(Cl)cc(Cl)c1Cl`, the Potency was 70.8 µM (active).

On to `COC(=O)[C@@]12C[C@@H](CC(=O)N3CCCCC3)C(=O)N(Cc3ccc4c(c3)OCO4)C1=CCC(C)(C)C2`, for which the “activity change, negative = inhibition” value is 5.33% (inactive).

With `COCCNC(=O)C1C(=O)Nc2ccccc2C(=O)N1c1ccc2c(c1)OCCO2` (stereo not given), the “activity change, negative = inhibition” value is -13.8% (inactive).

On to `Cc1nccn1-c1ccc(NC(=O)[C@H]2O[C@@H](n3ccc(=O)[nH]c3=O)[C@H](O)[C@@H]2O)cc1`, for which the “activity change, negative = inhibition” value is -7.46% (inactive).

Turning to `COc1ccc(OC)c(CN2C(=O)CCC2(C)c2nnnn2Cc2ccccc2)c1` (stereo not given), the “activity change, negative = inhibition” value is 38.3% (inactive).

As to `CCCCC[C@H](C)N1C[C@@H](COCc2ccccc2)Oc2cc(N3CCC[C@@H]3CO)ccc2S1(=O)=O`, the “activity change, negative = inhibition” value is 10.1% (inactive).

For `Cc1ccc(S(=O)(=O)N2CC3C(=O)C[C@@H](c4ccccc4Cl)N(S(=O)(=O)c4ccc(C)cc4)C3CC2c2ccccc2)cc1` (stereo not given in full), the “activity change, negative = inhibition” value was 0.258% (inactive).

For `COc1cccc(/C=C(/CC(=O)Nc2ccc(N3CCOCC3)cc2)c2nc3ccccc3s2)c1`, the “activity change, negative = inhibition” value is 0.722% (inactive).

`CC1CN(C(=O)c2ccccc2NS(=O)(=O)c2cccc([N+](=O)[O-])c2)CC(C)O1` (stereo not given): the “activity change, negative = inhibition” value was -6.5% (inactive).

Consider `CC1(C)OC(=O)C2=C(C[C@@H](C3CC3)O[C@H]2c2ccc(Cl)cc2)O1`, for which the “activity change, negative = inhibition” value is -6.86% (inactive).

Regarding `CCCCC[C@H](C)N1C[C@@H](COCc2ccccc2)Oc2cc(N3CC[C@@H](N(C)C)C3)ccc2S1(=O)=O`, the “activity change, negative = inhibition” value is -13.4% (inactive).

As to `CCOc1ccc(C(=O)Nc2ccc(S(=O)(=O)Nc3cc(C)on3)cc2)cc1`, the “activity change, negative = inhibition” value is -4.54% (inactive).

Regarding `COc1cc(OC)cc(C2=Cc3ccccc3C(CC(=O)c3ccco3)N2c2ccc(-c3cnc(OC)nc3)cc2)c1` (stereo not given), the “activity change, negative = inhibition” value was -2.98% (inactive).

Take `COC(=O)C1(C(=O)OC)C/C=C\CN(S(=O)(=O)c2ccccc2[N+](=O)[O-])CCC1`: the “activity change, negative = inhibition” value is -24.3% (inactive).

As for `O=C(Nc1ccc(S(=O)(=O)Nc2nccs2)cc1)c1cc(-c2ccncc2)nc2ccccc12`, the Potency was 79.4 µM (active).

Consider `CSCCC(C(=O)NC(C)(C)C)n1c(-c2ccccc2)nc2ccccc21` (stereo not given), for which the “activity change, negative = inhibition” value was 5.22% (inactive).

As to `CC1(C(=O)NCc2ccccc2)CSCC(=O)N1CCCN1CCOCC1` (stereo not given), the “activity change, negative = inhibition” value was -14.7% (inactive).

`COC(=O)[C@@]1(Sc2ccc(C)cc2)CC(=O)N(c2cccc(SC)c2)[C@@H]1c1ccccc1`: the “activity change, negative = inhibition” value was -16% (inactive).

On to `COC(=O)[C@@]12C[C@@H](CC(=O)NCc3cccc(C(F)(F)F)c3)C(=O)N(Cc3ccco3)C1=CCC(C)(C)C2`, for which the “activity change, negative = inhibition” value is -20.9% (inactive).

Turning to `CC1(C(=O)NCc2ccccc2)CSCC(=O)N1CCCn1ccnc1` (stereo not given), the “activity change, negative = inhibition” value is 0.234% (inactive).

`Cc1ccc(C(=O)Nc2c(-c3ccccc3)[nH][nH]c2=O)cc1`: the “activity change, negative = inhibition” value was -14.8% (inactive).

Turning to `CO[C@@H]1CN(C)C(=O)c2cc(NC(=O)Nc3cc(F)ccc3F)ccc2OC[C@H](C)N(C(=O)c2ccccn2)C[C@@H]1C`, the “activity change, negative = inhibition” value is -5.4% (inactive).

`CC1(C(=O)Nc2ccc3c(c2)OCCO3)CSCC(=O)N1CCOc1ccccc1` (stereo not given): the “activity change, negative = inhibition” value was 9.55% (inactive).

Take `CC(C)(C)C1CCC(=O)N2CCC[C@]2(c2ccccc2)C1` (stereo not given in full): the “activity change, negative = inhibition” value was -18.9% (inactive).

On to `O=C(Nc1ccc(F)cc1)C(CCc1ccccc1)N1CCN(CC(=O)N2CCCC2)CC1` (stereo not given), for which the “activity change, negative = inhibition” value is 1.09% (inactive).

For `CCCCCn1nnnc1-c1nc2cc3ccccc3cc2[nH]c1=O`, the “activity change, negative = inhibition” value was -10.4% (inactive).

With `N#Cc1ccc(C(C(=O)NCc2ccccc2)n2c(=O)c(-c3ccco3)nc3ccccc32)cc1` (stereo not given), the “activity change, negative = inhibition” value is -6.44% (inactive).

Consider `Cc1ccc(S(=O)(=O)N2CCC(=O)N([C@H](COCc3ccccc3)C(C)C)CC2)cc1`, for which the “activity change, negative = inhibition” value was 9.8% (inactive).

Regarding `COC(=O)[C@@]12C[C@@H](CC(=O)NCCCCc3ccccc3)C(=O)N(CCc3ccc(OC)c(OC)c3)C1=CCC(C)(C)C2`, the “activity change, negative = inhibition” value is -23.2% (inactive).

As for `CC(=O)CSc1nc(CCc2ccccc2)c(C#N)c(=O)[nH]1`, the “activity change, negative = inhibition” value is -14.8% (inactive).

With `CCC(=O)N1Cc2cc(C(=O)NCc3cccc(F)c3)nc(-c3cccc(C4=CCCC4)c3)c2[C@H]1CCO`, the “activity change, negative = inhibition” value was -8.22% (inactive).

Regarding `COc1cccc(CNC(=O)[C@@H]2CCCN2C(=O)[C@@H]2CCCN2C(=O)c2ccccc2)c1`, the “activity change, negative = inhibition” value is -7.07% (inactive).

In the case of `CCOC(=O)[C@]12CCCC=C1N(CCC1=CCCCC1)C(=O)[C@H](CC(=O)N1CCOCC1)C2`, the “activity change, negative = inhibition” value is -4.03% (inactive).
